We go through seven molecules from PubChem BioAssay (Tox21).

Unmarked numbers belong to inactive results. Results filed as inconclusive are left out. Activity calls are given as the source filed them. Unless noted, calls follow the shape of the dose curve; as a rule, active = well fitted curve in the direction sought with a large enough effect in the repeat runs; inconclusive = weak or mixed curves; inactive = no such curve, though single readings can be large; an effect the other way counts as inactive or inconclusive.

A short description of test [1]: qHTS assay to identify small molecule antagonists of the estrogen related receptor (ERR) signaling pathway from Tox21 library - cell viability counter screen (AID 1224834). Also: nearly all actives have a fitted effect of over 30% in size. Put shortly: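 Viability readout (CellTiter-Fluor fluorescence, 30 min at 37 C) multiplexed with the ERR assay; cells treated 17.5 h at 37 C with compounds delivered in DMSO.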
On the technique in general: In qHTS, concentration-response curves come from the screen itself.

For test [2], the target named is Luciferin 4-monooxygenase (Photinus pyralis) (UniProt P08659). Description: qHTS assay to identify small molecule inhibitors of firefly luciferase (AID 1224835). Also: nearly all actives have a fitted effect of over 25% in size. Put shortly: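 Quantitative HTS format; KM concentrations of both substrates. Purified P. pyralis FLuc activity quantified from luminescence images.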
Chain of Luciferin 4-monooxygenase (Photinus pyralis) (P08659 whole entry, looked up): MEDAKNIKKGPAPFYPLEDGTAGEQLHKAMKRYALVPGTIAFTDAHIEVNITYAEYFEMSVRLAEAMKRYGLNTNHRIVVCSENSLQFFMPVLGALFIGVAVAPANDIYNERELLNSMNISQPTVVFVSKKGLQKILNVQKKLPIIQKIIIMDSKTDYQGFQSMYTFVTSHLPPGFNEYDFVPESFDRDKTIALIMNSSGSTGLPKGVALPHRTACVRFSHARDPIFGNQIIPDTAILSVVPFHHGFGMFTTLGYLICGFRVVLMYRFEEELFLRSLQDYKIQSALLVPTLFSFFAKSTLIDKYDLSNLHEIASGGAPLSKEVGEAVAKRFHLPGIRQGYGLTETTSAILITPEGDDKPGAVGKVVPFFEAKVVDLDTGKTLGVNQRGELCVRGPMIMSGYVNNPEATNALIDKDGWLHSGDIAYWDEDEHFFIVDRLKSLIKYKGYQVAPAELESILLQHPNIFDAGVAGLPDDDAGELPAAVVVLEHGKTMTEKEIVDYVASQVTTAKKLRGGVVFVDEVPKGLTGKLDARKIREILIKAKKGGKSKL
Test [3] can be described thus: qHTS assay to identify small molecule agonists of the constitutive androstane receptor (CAR) signaling pathway - cell viability counter screen (AID 1224836). Also: nearly all actives have a fitted effect of over 45% in size. Put shortly: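 Multiplexed viability check: HepG2-CYP2B6-hCAR cells, 15-point compound dosing, 0.75 uM PK11195 final, 23 h at 37 C, CellTiter-Fluor fluorescence.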
The nature of test [4]: qHTS assay to identify small molecule antagonists of the constitutive androstane receptor (CAR) signaling pathway - cell viability counter screen (AID 1224837). Also: nearly all actives have a fitted effect of over 45% in size. Put shortly:
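Fluorescence from CellTiter-Fluor served as the viability signal. Human hepatoma HepG2 cells stably bearing hCAR and CYP2B6-2.2kb received compound plus CITCO (50 nM final) for 23 hr.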

Test [5] has as its target Nuclear receptor subfamily 1 group I member 3 (Homo sapiens) (UniProt Q14994). Nature of the test: qHTS assay to identify small molecule antagonists of the constitutive androstane receptor (CAR) signaling pathway (AID 1224838).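 Also: HepG2 cells stably expressing hCAR with CYP2B6 luciferase reporter stimulated by CITCO; nearly all actives have a fitted effect of over 40% in size.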 Also: potency is read from the fitted curve at half-maximal effect. Put shortly: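 Quantitative HTS in double-stable HepG2-CYP2B6-hCAR cells. After 4 h plating, cells get compound (15 concentrations) and CITCO at 50 nM final, incubate 24 h at 37 C, then ONE-Glo luminescence is read.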

Test [6] has the same target. Description: qHTS assay to identify small molecule agonists of the constitutive androstane receptor (CAR) signaling pathway (AID 1224839).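 Also: HepG2 cells stably carrying human CAR and a CYP2B6 luciferase reporter; nearly all actives have a fitted effect of over 15% in size.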 Put shortly:
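Using human hepatoma HepG2 cells engineered with hCAR and a CYP2B6-2.2kb reporter, 15-concentration compound series were incubated 24 h alongside PK11195 at 0.75 uM final, with luminescence quantified afterwards.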

Test [7] is described as follows: qHTS assay to identify small molecule antagonists of the estrogen related receptor signaling pathway with the pleiotropic PPARgamma coactivator (PGC) from Tox21 10K library - cell viability counter screen (AID 1224840; active = well fitted cell-killing curve with a large enough effect in the repeat runs, not every such curve was filed as active; also: nearly all actives have a fitted effect of over 40% in size). Put shortly:
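Compounds in DMSO, alongside positive and negative controls, were pinned onto PGC/ERR cells (2,000 per well). Exposure lasted 17.5 hours at 37 C, followed by a 30-minute CellTiter-Fluor incubation and fluorescence reading.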

Test [8] can be described thus: qHTS assay to identify small molecule antagonists of the estrogen related receptor signaling pathway with the pleiotropic PPARgamma coactivator (PGC) from Tox21 10K library (AID 1224841; call rule not given here; also: actives are mostly falling curves and most rising ones were filed inactive; nearly all actives have a fitted effect of over 50% in size). Put shortly: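 Compound exposure ran 18 hours at 37 C in PGC/ERR cells (2,000/well) that had first rested 6 hours in a 37 C/5% CO2 incubator. Luciferase activity was then detected with One-Glo after a 30-minute room-temperature step.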

Test [9] is described as follows: qHTS assay to identify small molecule agonists of the estrogen related receptor signaling pathway with the pleiotropic PPARgamma coactivator (PGC) from Tox21 10K library (AID 1224842). Also: nearly all actives have a fitted effect of over 15% in size. Put shortly:
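PGC/ERR reporter cells (NTP line) were seeded 2,000 per well, rested 6 h at 37 C/5% CO2, then pin-dosed with compounds in DMSO for 18 h at 37 C; luciferase read by One-Glo luminescence after 30 min at room temperature.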

A short description of test [10]: qHTS assay to identify small molecule agonists of the hypoxia (HIF-1) signaling pathway - cell viability counter screen (AID 1224844; calls by dose curve; also: nearly all actives have a fitted effect of over 50% in size; also: potency is read from the fitted curve at half-maximal effect). Put shortly:
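Luminescent ATP content (CellTiter-Glo, 30 min, room temperature) served as the viability measure in HRE-bla ME-180 cells exposed to compounds for 17 hrs in low-serum medium (0.5% dialyzed FBS).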

Test [11] can be described thus: qHTS assay to identify small molecule agonists of H2AX (AID 1224845; active = well fitted activation curve with a large enough effect in the signal ratio in the repeat runs, not every such curve was filed as active; the % refers to the signal ratio). Put shortly: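 Wild-type CHO-K1 cells plated overnight, then exposed 3 hr at 37C to compounds at 15 concentrations (0.76% DMSO). Lysed, then HTRF anti-pH2AX(S139)-cryptate/anti-H2AX-d2 detection after 24 hr at room temperature; emissions 665 and 620 nm.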
Test [12] in a line: qHTS assay to identify small molecule agonists of the hypoxia (HIF-1) signaling pathway (AID 1224846; active = well fitted activation curve with a large enough effect in the signal ratio in the repeat runs, not every such curve was filed as active; the % refers to the signal ratio). The gist of the method:
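Measured by blue/green FRET after loading CCF4-AM: beta-lactamase expressed from a hypoxia response element in ME-180 cells. Test agents were delivered in DMSO and left 17 hrs; cells had been plated 5 hrs earlier in low-serum (0.5% dialyzed FBS) medium.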

The nature of test [13]: qHTS assay to identify small molecule antagonists of the estrogen related receptor (ERR) signaling pathway from Tox21 library (AID 1224848). Also: nearly all actives have a fitted effect of over 50% in size. Put shortly:
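Cells: ERR line, 2,000/well; 6 h preincubation 37 C/5% CO2. Cpd in DMSO via pin tool; 18 h, 37 C. ONE-Glo, 30 min RT, luminescence.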

Test [14] in a line: qHTS assay to identify small molecule agonists of the estrogen related receptor (ERR) signaling pathway from Tox21 library (AID 1224849; calls by dose curve; also: nearly all actives have a fitted effect of over 15% in size). The note with it: ERR reporter cell line, ONE-Glo luciferase, 18 h; at 92.4 µM (top of the series) unless noted. Put shortly: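 We plated ERR reporter cells, waited 6 h, added compounds in DMSO by pin tool and incubated them 18 h at 37 C. ONE-Glo was then added and luminescence read after 30 min.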

Test [15] is described as follows: qHTS RealTime-Glo MT Cell Viability Assay in HepG2 cells - 24 hour (AID 1224867). Also: nearly all actives have a fitted effect of over 50% in size. Put shortly: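 Cell number in HepG2 cultures estimated from NanoLuc luminescence generated by metabolic reduction of a prosubstrate by living cells. The homogeneous, nonlytic format allowed repeated reads at 0, 8, 16, 24, 32 and 40 h of compound exposure.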
Test [16] can be described thus: qHTS RealTime-Glo MT Cell Viability Assay in HEK293 cells - 32 hour (AID 1224868). Put shortly: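 Homogeneous bioluminescent viability format in HEK293 cells (600 cells/well). Following 5 h at 37 C/5% CO2, 23 nL compound was pintooled; the signal was measured repeatedly during 40 h incubation.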
Test [17] is described as follows: A CellTox Green Cytotoxicity Assay to monitor cytotoxicity in HEK293 cells - 0 hour (AID 1224869). Also: nearly all actives have a fitted effect of over 50% in size. The gist of the method:
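Each value comes from one timepoint of a single continuous run in which HEK293 cells with CellTox Green were exposed to compound for up to 40 h at 37 C, dye fluorescence rising with cell death.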

Test [18] is described as follows: qHTS RealTime-Glo MT Cell Viability Assay in HepG2 cells - 40 hour (AID 1224870). Also: nearly all actives have a fitted effect of over 50% in size. Put shortly:
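HepG2 cells mixed with RealTime-Glo MT reagents (NanoLuc plus cell-permeant prosubstrate) were seeded at 600 cells/well, incubated 5 h at 37 C/5% CO2, then pinned with compounds in DMSO; nonlytic luminescence tracked viability during 40 h treatment.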

The target in test [19] is Thyrotropin receptor (Homo sapiens) (UniProt P16473). Description: qHTS assay to identify small molecule agonists of the thyroid stimulating hormone receptor (TSHR) signaling pathway (AID 1224843; calls by dose curve; also: nearly all actives have a fitted effect of over 45% in size). The gist of the method: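 TSHR-expressing HEK293 cells (800 per well) were exposed to compounds for 30 min at room temperature. cAMP was then detected by HTRF competition with cAMP-d2 and anti-cAMP cryptate, read after 1 h at room temperature. Fifteen concentrations, triplicate.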
Chain of Thyrotropin receptor (Homo sapiens) (P16473 whole entry, looked up): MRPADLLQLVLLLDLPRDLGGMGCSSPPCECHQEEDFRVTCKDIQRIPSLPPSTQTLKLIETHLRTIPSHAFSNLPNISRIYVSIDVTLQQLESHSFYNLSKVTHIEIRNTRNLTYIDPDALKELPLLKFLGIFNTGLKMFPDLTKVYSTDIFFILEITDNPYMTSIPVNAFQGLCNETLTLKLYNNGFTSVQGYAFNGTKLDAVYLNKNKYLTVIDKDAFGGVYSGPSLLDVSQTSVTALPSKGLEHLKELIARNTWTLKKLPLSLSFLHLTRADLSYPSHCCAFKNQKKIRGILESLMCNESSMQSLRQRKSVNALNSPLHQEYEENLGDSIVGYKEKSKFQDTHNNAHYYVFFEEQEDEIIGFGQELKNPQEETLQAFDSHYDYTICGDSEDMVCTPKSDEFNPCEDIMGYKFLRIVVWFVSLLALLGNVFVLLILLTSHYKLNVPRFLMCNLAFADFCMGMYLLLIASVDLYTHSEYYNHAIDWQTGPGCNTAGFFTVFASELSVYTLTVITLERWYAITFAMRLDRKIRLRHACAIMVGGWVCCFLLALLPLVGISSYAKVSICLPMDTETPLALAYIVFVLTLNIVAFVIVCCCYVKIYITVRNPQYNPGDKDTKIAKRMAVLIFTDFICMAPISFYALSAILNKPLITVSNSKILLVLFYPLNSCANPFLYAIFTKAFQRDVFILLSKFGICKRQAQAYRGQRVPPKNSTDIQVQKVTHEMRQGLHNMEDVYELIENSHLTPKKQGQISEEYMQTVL

The nature of test [20]: qHTS assay to identify small molecule agonists of H2AX - cell viability counter screen (AID 1224847; calls by dose curve; also: top concentration of the series differs between compounds; nearly all actives have a fitted effect of over 30% in size). Put shortly: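 After overnight plating of 1000 CHO-K1 cells per well, a 15-concentration compound series was applied for 3 hr at 37C. Luminescence from CellTiter-Glo, read following 30 min at room temperature, reflected cell viability.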
% is scaled to controls: 0 for no effect and ±100 for the full control effect.

Chain of Nuclear receptor subfamily 1 group I member 3 (Homo sapiens) (Q14994 whole entry, looked up): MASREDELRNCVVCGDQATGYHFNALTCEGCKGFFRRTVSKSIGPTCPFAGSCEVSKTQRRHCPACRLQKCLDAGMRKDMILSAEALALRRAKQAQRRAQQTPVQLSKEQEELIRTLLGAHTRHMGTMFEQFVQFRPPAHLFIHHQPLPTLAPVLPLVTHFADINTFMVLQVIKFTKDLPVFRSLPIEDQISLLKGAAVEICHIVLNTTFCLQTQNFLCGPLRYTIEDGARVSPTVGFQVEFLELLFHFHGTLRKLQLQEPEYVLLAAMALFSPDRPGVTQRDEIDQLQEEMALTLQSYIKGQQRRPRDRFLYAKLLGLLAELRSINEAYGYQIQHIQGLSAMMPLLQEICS

Consider `CC/C=C1/OC(=O)c2ccccc21`, for which the Potency entry in test [1], in test [2], in [3], in test [4], in test [5] and in [6] was “inactive” each time. In addition, the Potency entry in test [7], in [8], in test [9], in test [10], in test [11] and in test [13] was “inactive” in each case. Besides, the Potency entry in test [15], in [16], in [17] and in test [18] was “inactive” in each case. The result in [12] was inactive. Besides, the activity change, positive = activation in [14] is -1.59%.
For `CC(CN(C)C)C(C)(O)Cc1ccc(Cl)cc1` (stereo not given), the Potency result in [1], in test [2], in [3], in [4], in test [5] and in [6] was “inactive” in each case. Further, the Potency entry in test [7], in test [8], in [9], in [19], in test [10] and in [11] was “inactive” throughout. Further, the Potency result in [13], in [15], in test [16] and in test [17] was “inactive” in each case. Further, the outcome in [12] was inactive. The activity change, positive = activation in test [14] was 9.4% [at 42.5 µM].
As to `CCCCCCCCC(CCCCCC)C(=O)O` (stereo not given), the Potency entry in test [1], in test [2], in test [3], in test [4], in test [5] and in test [6] was “inactive” throughout. Also, the Potency result in test [7], in test [8], in [9], in [19], in test [11] and in test [15] was “inactive” throughout. Besides, the Potency result in test [16], in test [17] and in test [18] was “inactive” throughout. In [10], the Potency is 43.6 µM (active). The activity change, positive = activation in test [14] is -27.5%.
As for `CCCCCCNC(=O)n1cc(F)c(=O)[nH]c1=O`, the Potency result in [1], in test [2], in [3], in test [4], in [6] and in [7] was “inactive” in each case. Moreover, the Potency entry in [8], in test [9], in test [19], in [10], in test [20] and in [13] was “inactive” in each case. The Potency entry in test [15], in test [16], in test [17] and in test [18] was “inactive” in each case. Besides, the Potency in test [5] is 2.11 µM (active). The molecule was classed as inactive in test [12]. In [14], the activity change, positive = activation is -8.15% [at 42.5 µM].
Take `O=C(O)CCc1nc(-c2ccccc2)c(-c2ccccc2)o1`: the Potency entry in test [1], in [2], in [3], in test [4], in test [5] and in [6] was “inactive” in each case. Besides, the Potency result in test [7], in test [8], in [9], in test [19], in [10] and in test [11] was “inactive” in each case. Also, the Potency entry in test [20], in [13], in [15], in [16], in test [17] and in test [18] was “inactive” throughout. In addition, the activity change, positive = activation in test [14] was -3.38% [at 42.5 µM].
In the case of `COc1ccc(OC(=O)N(CC(=O)O)Cc2ccc(OCCc3nc(-c4ccccc4)oc3C)cc2)cc1`, the Potency entry in [1], in test [2], in test [3], in [4], in test [5] and in test [6] was “inactive” throughout. Also, the Potency result in test [7], in test [8], in test [9], in [19], in [11] and in test [15] was “inactive” in each case. For the same molecule, the Potency result in test [16], in [17] and in test [18] was “inactive” in each case. For the same molecule, in test [12], the molecule was called inactive. Besides, the activity change, positive = activation in [14] was -6.74% [at 42.5 µM].
Turning to `CC(CCC(=O)O)C(=O)O` (stereo not given), the Potency result in [1], in [2], in test [3], in [4], in test [5] and in test [6] was “inactive” each time. The Potency result in test [7], in test [8], in [9], in [10], in [11] and in test [20] was “inactive” throughout. In addition, the Potency result in test [13], in [15], in [16] and in test [17] was “inactive” throughout. Moreover, the activity change, positive = activation in test [14] was 3.47%.
